Test results reported in the supplement of paper PMC10849652.
Targets with a hit are over-represented here; the source holds about 7,900 in all. About 0.6% of all pairs of compound and target were hits.

compound: CCCc1cc(C)[nH]c(=O)c1CNC(=O)c1cc(-c2ccnc(N3CCN(C)CC3)c2)cc2c1cnn2C(C)C; test: log2 fold change, soluble protein after heating vs DMSO (PISA); higher = thermal stabilisation; K562 cells, 10 uM, 30 min; active = over 0.2 and 3.5 SD of the protein, either way, in both replicates (recomputed)
Outline: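 Values are thermal stability changes relative to control samples and are taken from duplicates. They are stated as log2 fold changes. Before quantification by TMTpro 16plex LC-MS/MS with equalised channel sums, K562 cells at 2×10^6 cells/mL were treated with 10 μM compound for 30 min, heated in aliquots for 3 min across 48°C-58°C, pooled, extracted in PBS with 0.5% NP-40 at 4°C, and centrifuged at 21,000xg for 90 min to give the soluble supernatant.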

UniProt Q7Z4H3, sequence (Q7Z4H3 whole entry, looked up): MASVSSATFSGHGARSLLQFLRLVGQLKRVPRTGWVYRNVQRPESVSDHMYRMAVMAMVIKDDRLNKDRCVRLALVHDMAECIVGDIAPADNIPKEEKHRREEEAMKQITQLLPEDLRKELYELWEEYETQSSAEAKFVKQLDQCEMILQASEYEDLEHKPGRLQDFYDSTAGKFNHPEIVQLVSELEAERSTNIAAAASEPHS
UniProt Q9UJY4, sequence (Q9UJY4 whole entry, looked up): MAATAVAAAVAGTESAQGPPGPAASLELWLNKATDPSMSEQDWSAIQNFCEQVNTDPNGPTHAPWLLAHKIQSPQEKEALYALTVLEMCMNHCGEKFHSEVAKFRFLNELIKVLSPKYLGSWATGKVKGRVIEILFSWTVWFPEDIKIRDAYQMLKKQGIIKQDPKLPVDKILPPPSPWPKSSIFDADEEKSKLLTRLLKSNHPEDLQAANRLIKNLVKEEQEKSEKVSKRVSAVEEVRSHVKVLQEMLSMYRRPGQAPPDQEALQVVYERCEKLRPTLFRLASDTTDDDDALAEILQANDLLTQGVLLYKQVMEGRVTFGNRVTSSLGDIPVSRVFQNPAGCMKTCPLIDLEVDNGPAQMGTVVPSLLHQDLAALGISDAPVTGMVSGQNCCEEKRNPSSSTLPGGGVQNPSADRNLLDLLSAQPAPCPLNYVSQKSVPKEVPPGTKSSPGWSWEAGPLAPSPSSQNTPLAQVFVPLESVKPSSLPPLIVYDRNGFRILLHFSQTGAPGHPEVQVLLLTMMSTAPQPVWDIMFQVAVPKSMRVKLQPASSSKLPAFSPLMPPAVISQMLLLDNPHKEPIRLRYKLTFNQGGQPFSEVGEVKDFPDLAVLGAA
UniProt O15228, sequence (O15228 whole entry, looked up): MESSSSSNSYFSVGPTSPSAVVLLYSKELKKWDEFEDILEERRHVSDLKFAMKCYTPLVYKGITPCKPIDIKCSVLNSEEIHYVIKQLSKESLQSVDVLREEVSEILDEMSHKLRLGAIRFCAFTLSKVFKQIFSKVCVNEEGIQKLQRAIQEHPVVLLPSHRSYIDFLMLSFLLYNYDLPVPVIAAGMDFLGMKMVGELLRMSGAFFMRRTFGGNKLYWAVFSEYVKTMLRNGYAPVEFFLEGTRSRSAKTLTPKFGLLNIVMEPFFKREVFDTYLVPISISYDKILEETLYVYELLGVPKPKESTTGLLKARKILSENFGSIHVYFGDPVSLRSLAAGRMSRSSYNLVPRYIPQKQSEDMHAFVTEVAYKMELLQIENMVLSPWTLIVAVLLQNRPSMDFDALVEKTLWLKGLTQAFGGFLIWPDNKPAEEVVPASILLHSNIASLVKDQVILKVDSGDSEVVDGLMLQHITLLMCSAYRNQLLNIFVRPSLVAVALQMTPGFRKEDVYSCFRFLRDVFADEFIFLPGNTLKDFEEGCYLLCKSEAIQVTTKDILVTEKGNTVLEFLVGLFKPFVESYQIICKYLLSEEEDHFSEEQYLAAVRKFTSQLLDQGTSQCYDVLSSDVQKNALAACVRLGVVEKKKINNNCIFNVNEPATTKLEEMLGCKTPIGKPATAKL
UniProt P49840, sequence (P49840 whole entry, looked up): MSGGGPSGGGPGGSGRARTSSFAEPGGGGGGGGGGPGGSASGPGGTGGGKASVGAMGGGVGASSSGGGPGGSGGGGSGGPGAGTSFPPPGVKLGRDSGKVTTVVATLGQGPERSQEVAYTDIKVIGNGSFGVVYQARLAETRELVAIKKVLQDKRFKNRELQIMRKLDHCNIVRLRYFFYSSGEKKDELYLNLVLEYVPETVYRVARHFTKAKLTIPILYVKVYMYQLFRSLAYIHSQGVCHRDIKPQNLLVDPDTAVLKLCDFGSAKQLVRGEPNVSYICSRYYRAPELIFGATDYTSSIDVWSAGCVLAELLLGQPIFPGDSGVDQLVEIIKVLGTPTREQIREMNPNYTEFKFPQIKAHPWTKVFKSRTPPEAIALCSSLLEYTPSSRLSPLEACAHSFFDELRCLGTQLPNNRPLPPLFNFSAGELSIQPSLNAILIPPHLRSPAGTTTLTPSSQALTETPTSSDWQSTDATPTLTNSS
UniProt Q9H4A6, sequence (Q9H4A6 whole entry, looked up): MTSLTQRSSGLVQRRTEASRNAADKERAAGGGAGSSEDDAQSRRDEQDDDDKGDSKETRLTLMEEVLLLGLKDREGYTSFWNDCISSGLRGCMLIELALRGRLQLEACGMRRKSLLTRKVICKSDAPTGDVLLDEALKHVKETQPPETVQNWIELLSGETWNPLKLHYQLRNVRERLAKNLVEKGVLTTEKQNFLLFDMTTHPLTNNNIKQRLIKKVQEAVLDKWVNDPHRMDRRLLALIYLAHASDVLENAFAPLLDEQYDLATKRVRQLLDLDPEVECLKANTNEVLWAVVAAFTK
UniProt Q8IWJ2, sequence (Q8IWJ2 whole entry, looked up): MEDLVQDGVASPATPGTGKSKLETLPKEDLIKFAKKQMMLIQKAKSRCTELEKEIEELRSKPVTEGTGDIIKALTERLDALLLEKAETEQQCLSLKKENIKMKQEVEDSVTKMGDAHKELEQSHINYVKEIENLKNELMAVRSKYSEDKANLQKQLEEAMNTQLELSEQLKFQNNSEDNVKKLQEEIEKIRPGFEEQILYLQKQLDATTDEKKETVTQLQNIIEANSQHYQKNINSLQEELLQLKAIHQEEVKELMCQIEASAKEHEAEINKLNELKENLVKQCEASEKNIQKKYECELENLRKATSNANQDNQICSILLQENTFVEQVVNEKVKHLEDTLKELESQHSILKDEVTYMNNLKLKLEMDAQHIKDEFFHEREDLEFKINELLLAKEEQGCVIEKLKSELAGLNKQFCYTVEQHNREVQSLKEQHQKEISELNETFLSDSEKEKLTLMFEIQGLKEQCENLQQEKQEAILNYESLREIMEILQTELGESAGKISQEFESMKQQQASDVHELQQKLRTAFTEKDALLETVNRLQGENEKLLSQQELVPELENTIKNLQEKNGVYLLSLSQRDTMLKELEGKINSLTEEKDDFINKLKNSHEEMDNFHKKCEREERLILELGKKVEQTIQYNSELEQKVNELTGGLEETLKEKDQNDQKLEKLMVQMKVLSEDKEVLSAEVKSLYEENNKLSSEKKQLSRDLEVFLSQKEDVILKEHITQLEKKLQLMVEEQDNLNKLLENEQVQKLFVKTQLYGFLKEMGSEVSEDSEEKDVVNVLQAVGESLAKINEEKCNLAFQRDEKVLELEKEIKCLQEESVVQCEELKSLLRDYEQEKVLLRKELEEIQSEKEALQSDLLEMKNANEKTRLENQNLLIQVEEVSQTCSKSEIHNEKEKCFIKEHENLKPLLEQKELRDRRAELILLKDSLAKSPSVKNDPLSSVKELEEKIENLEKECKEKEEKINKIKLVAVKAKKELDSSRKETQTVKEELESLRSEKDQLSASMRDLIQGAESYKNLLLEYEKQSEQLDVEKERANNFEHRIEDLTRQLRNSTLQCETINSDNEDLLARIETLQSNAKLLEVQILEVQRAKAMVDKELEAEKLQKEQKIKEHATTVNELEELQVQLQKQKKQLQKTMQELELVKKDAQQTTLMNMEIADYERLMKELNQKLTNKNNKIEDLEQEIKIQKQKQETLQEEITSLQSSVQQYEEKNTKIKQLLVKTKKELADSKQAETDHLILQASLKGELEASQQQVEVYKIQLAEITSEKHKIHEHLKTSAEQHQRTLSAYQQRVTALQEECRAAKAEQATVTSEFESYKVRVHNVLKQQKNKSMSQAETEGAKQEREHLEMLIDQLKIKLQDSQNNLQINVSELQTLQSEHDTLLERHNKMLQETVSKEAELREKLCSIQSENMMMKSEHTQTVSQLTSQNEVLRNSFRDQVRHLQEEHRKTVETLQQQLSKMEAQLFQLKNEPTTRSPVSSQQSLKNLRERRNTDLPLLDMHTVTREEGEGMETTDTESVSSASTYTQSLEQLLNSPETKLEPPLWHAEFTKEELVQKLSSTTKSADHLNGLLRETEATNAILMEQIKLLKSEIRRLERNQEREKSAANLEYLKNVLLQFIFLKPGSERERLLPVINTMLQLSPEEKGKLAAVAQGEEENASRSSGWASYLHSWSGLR
UniProt Q10472, sequence (Q10472 whole entry, looked up): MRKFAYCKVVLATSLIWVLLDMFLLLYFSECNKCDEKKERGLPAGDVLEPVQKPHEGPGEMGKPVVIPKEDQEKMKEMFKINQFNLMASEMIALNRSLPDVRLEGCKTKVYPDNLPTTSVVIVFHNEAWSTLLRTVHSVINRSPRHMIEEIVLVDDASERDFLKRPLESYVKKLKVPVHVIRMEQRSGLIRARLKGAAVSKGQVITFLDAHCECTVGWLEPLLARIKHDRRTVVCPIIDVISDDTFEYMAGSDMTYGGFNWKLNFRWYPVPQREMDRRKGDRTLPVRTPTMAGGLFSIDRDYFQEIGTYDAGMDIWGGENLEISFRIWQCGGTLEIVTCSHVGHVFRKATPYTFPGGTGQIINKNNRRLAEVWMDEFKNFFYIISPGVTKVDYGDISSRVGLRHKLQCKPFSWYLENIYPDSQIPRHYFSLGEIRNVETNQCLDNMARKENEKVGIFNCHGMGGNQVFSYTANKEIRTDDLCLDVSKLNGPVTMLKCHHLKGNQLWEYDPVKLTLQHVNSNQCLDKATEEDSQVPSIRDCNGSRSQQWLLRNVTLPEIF
UniProt P31943, sequence (P31943 whole entry, looked up): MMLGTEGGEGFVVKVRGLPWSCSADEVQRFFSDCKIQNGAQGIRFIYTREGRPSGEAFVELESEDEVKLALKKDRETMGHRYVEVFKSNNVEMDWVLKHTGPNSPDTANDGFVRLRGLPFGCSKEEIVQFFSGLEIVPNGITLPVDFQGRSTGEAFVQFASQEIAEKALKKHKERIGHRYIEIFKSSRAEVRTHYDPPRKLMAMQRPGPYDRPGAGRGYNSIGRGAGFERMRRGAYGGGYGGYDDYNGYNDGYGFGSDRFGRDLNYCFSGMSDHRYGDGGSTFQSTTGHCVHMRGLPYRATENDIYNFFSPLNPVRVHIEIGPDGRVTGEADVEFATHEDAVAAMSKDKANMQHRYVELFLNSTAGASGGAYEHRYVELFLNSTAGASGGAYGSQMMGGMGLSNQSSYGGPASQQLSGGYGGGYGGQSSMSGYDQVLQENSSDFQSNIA

log2 fold change, inactive:
GNB2 (UniProt P62879) 0.012
GTF2B (UniProt Q00403) 0.017
GTF2E1 (UniProt P29083) -0.006
GPX4 (UniProt P36969) -0.027
HMGB3 (UniProt O15347) 0.202
GAPVD1 isoform 6 (UniProt Q14C86) 0.047
FNTB (UniProt P49356) 0.029
FKBP4 (UniProt Q02790) -0.009
IFRD1 (UniProt O00458) -0.111
IFT80 isoform 3 (UniProt Q9P2H3) -0.013
IFI30 (UniProt P13284) 0.034
GALNT1 (UniProt Q10472) -0.055
FUBP3 (UniProt Q96I24) -0.059
ICMT (UniProt O60725) 0.064
GCC2 (UniProt Q8IWJ2) 0.073
HIC2 (UniProt Q96JB3) -0.005
HRC (UniProt P23327) -0.025
HSD17B12 (UniProt Q53GQ0) -0.141
HMGCR isoform 3 (UniProt P04035) -0.043
GOLPH3 (UniProt Q9H4A6) -0.011
GEMIN5 (UniProt Q8TEQ6) 0.018
FUCA2 (UniProt Q9BTY2) -0.025
HNRNPH1 (UniProt P31943) 0.029
GNPAT (UniProt O15228) 0.03
GOPC (UniProt Q9HD26) 0.244
HPCAL1 (UniProt P37235) -0.076
GTF2A2 (UniProt P52657) -0.053
GSK3A (UniProt P49840) -0.039
HBQ1 (UniProt P09105) -0.012
HOOK3 (UniProt Q86VS8) -0.026
HEXA (UniProt P06865) -0.023
GGA2 (UniProt Q9UJY4) -0.059
HNRNPC isoform 2 (UniProt P07910) 0.028
H2AFX (UniProt P16104) 0.1
HDDC2 (UniProt Q7Z4H3) -0.018
